The full ranking holds about 59,000 sequences; the median of the read-out is about -0.00055, and the lowest 2% start at about -2. Many of the other results were omitted from the sample, so the lowest values are more common in it than they were.

The nature of this assay: Identification of proteins required for the processing of the EWS-FLI1 nascent transcript.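 Also: robust z of luciferase light less the median z of siRNAs with the same seed.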 As to conditions: TC32 Ewing sarcoma NR0B1-luc vs CMV-luc (EWS-FLI1 target promoter against control promoter), 48 h; screened at 20 nM (by protocol). In outline:
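Parallel TC32-NR0B1-luc and TC32-CMV-luc reverse transfections with 20 nM siRNA in RPMI-1640/10% FBS, luciferase measured 48 h later. Seed-adjusted z-scores from normalized, z-score-MAD transformed data; AllStars negative and siGL4 controls on each plate.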
As for UUCUUGUUCACUCUAAUUU against NFIC, the seed-corrected z-score is 0.384.
With UAAAUUUGUCGAGUUGCUC against CFAP99 the figure was 0.485.
UGGUAGUUCACGUUGAGCC against CASKIN2: the seed-corrected z-score was -2.53.
With UUGAGGUUACUGGAGCUGC against ZNF683 the figure was -0.208; with UAUAUCACCAUAUAAUCAC against ADRA2B, -0.259; with UGGUUUUGUACACCUGCUG against TNP2, -0.158.
The value for UCUCGUUAGUGAUUAAGUC against SULF1 was -0.403; that for UCAUUCACUAUCACUUGUC against ZNF35 was -1.13; that for UAUGUCCCAAAUAUACACC against SLC36A3 was 0.459.
With UUUGCGGUCACAAUUGGGC against IGFBP5 the figure was -0.759; with UACAUGAGCCUUGAUCUGG against FAU, 1.08.
In turn, UGAAGUUACAUUCAGUUCU against ZFAND3 registered a seed-corrected z-score of 0.106.
For the sequence UCUUUGAGCAGCUUCCAGC against SOX4, the seed-corrected z-score was -5.6.
Sequence UGAUGUAAAAUCAAAGGUU against KRT6C came in with a seed-corrected z-score of 0.491.
On to UGUAUAGAAAAAUUCACGC against CRY1, for which the seed-corrected z-score was 0.235.
The value for AAAUCGAUAAUCACUUAGG against ZNHIT6 was 0.142; that for UGCUCUGUAAUCACGGGCU against WARSP1 was -1.94.
The value for UCUCCAUAAACAUACAGGC against LACE1 was 1.68.
On to UGGGUGAUAAGAAAAACAG against CD40LG, for which the seed-corrected z-score was -0.837.
With AUCUGCUUAAUCUUUACAC against OR51F2 the figure was -2.93.
With AAUAAAUCCAUCCUUGUUC against GUCA1C the figure was -0.429; with UUAGUUGCAAGGCAUUCAG against FAM135A, -4.23; with UUCUUUACAGCAUGAGGGC against CCL25, 0.424.
With UCUCUUGCUUGGAGGAAGC against ZNF174 the figure was 0.443; with AGUUGAAUAAGAAAGUACC against MTM1, 1.55; with UCUGCUCCAAUAAUCCGGC against ANKS6, 0.347.
In turn, UCUUCGUCCACUCUGAAUC against NMU displayed a seed-corrected z-score of -2.29.
In the case of UGGGUUCUCAGGAACGGGU against PNKD, the seed-corrected z-score is 1.76.
The value for UGACUGACAACUUCUGGAU against PAK6 was -0.344; that for UAAUAUGAUGUCUUCAACC against GABRQ was 0.559; that for UUACGGAUCAUGUGGUCUU against SCNN1B was 0.029.
AAUCUUGGUCUUACUGUCC against PKN1 yielded a seed-corrected z-score of -1.59.
In the case of UUGGUCUGUAGUACUGUUC against SNX27, the seed-corrected z-score was -2.17.
The value for UUUGCUACAGAAUUGCUUG against ANAPC16 was -1.17; that for AUAGGGCACAUCUUGUAGG against CSDC2 was 0.0846.
With UUCAGGGUAAGGUGGAUGG against UBD the figure was 0.588.
The value for AUAUGAUUAGGUAGGUUUG against GDPD2 was 0.805.

Values taken from PubChem BioAssay AID1159506 (National Center for Advancing Translational Sciences (NCATS), 2015).
